Data on 5 molecules can be found in PubChem BioAssay (EPA / NIEHS).

Assay [1] can be described thus: ATG_CMV_CIS: Attagene CIS-FACTORIAL HepG2 Assay for human CMV (Internal Marker) (AID 2282928).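 Also: endpoint acts as a background internal control marker rather than a target.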 The following applies: HepG2 CMV promoter reporter, transcription factor profiling; actives raise or lower the signal. The method, boiled down:
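Endogenous transcription factor activity read in HepG2 via transfected cis-promoter reporter units. After 24 h dosing, reporter mRNA measured by RT-PCR/capillary electrophoresis; gain or loss of signal fit relative to DMSO.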

Assay [2] in a line: ATG_DR4_LXR_CIS: Attagene CIS-FACTORIAL HepG2 Assay for human Liver X Receptor (LXR), DR4 submotif (AID 2282929). The following applies: HepG2 Attagene DR4 cis-reporter, mRNA transcription; actives raise or lower the signal. The method, boiled down:
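Transiently transfected HepG2 liver cells; cis-regulated reporters; 24 h dosing. RT-PCR plus CE read-out of reporter mRNA. DMSO baseline, bidirectional curve fitting.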

The nature of assay [3]: ATG_AP_2_CIS: Attagene CIS-FACTORIAL HepG2 Assay for human Activator Protein 2 (AP-2) (AID 2282932). The following applies: HepG2 AP-2 cis-reporter, Attagene transcription factor profiling; actives raise or lower the signal. The method, boiled down:
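HepG2 cells were transiently transfected with multiple cis-promoter reporter transcription units and dosed for 24 h. Reporter mRNA was measured by RT-PCR with capillary electrophoresis fluorescence; bidirectional fits relative to DMSO baseline.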

Assay [4] has as its target Transcription factor E2F1 (Homo sapiens) (UniProt Q01094). The assay can be described thus: ATG_E2F_CIS: Attagene CIS-FACTORIAL HepG2 Assay for human E2F Transcription Factor 1 (AID 2282935). The following applies: HepG2 Attagene cis-reporter, E2F reporter RNA transcripts; actives raise or lower the signal. The method, boiled down: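 HepG2 cells transiently transfected with multiplexed cis-element reporter units, dosed for 24 h. Reporter mRNA measured by RT-PCR, 6-FAM primer-extension labeling, HpaI digestion and capillary electrophoresis; bidirectional fit versus DMSO baseline.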

Assay [5] in a line: ATG_M_61_CIS: Attagene CIS-FACTORIAL HepG2 Assay for M61 Transcription Factor (Internal Marker) (AID 2282937). The following applies: HepG2 Attagene CIS-FACTORIAL M61 internal marker reporter; actives raise or lower the signal. The method, boiled down: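 Multiplexed reporter mRNA assay, HepG2 human hepatoma cells, 24 h treatment. Signal: FAM-labelled, HpaI-digested RT-PCR fragments by CE. Fit: bidirectional, baseline DMSO.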

A short description of assay [6]: ATG_EGR_CIS: Attagene CIS-FACTORIAL HepG2 Assay for human Early Growth Response 1 (EGR1) (AID 2282938). Particulars: HepG2 Attagene CIS-FACTORIAL EGR reporter mRNA; actives raise or lower the signal. The method, boiled down:
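Multiplexed cis-reporter system in human hepatoma HepG2 cells, transiently transfected. Cells are dosed for 24 h; reporter transcripts are amplified, fluorescently tagged and sized by capillary electrophoresis, with DMSO as negative control.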

Assay [7] is described as follows: ATG_Ets_CIS: Attagene CIS-FACTORIAL HepG2 Assay for human Erythroblast Transformation Specific (ETS) (AID 2282941). Particulars: HepG2 ETS cis-reporter transcription, actives raise or lower the signal. The method, boiled down:
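Steps: transfect HepG2 with multiple reporter units; treat compound 24 h; isolate RNA, DNase-treat, reverse-transcribe; PCR-amplify, label with 6-FAM, digest with HpaI; separate by capillary electrophoresis. Activity fitted both directions versus DMSO.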

For assay [8], the target named is Hepatocyte nuclear factor 3-beta (Homo sapiens) (UniProt Q9Y261). In words: ATG_FoxA2_CIS: Attagene CIS-FACTORIAL HepG2 Assay for human Forkhead box A2 (FOXA2) (AID 2282942). Particulars: HepG2 cis-reporter transcription factor activity, 24 h; actives raise or lower the signal. The method, boiled down: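 Multiplexed cis-element reporter assay in transiently transfected HepG2. Twenty-four hours post-dosing, RNA was reverse-transcribed, amplified, FAM-labelled, HpaI-digested and separated by CE. Activity gain or loss relative to DMSO.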
Sequence of Hepatocyte nuclear factor 3-beta (Homo sapiens) (Q9Y261 whole entry, looked up): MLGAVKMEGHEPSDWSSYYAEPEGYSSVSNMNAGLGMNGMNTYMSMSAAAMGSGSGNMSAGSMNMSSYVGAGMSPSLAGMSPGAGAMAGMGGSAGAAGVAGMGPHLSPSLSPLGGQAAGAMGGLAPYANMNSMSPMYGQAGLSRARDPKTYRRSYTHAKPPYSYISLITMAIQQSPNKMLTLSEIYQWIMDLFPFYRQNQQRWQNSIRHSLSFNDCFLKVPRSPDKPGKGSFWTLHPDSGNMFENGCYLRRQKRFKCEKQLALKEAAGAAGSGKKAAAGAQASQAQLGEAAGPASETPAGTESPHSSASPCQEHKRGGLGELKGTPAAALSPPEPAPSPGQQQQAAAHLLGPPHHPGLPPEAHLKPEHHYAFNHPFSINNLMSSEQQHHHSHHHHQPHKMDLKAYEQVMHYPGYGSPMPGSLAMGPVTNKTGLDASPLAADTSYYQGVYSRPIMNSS

Assay [9] is described as follows: ATG_FoxO_CIS: Attagene CIS-FACTORIAL HepG2 Assay for human Forkhead box O (FoxO) (AID 2282943). The following applies: HepG2 Attagene cis-reporter, FoxO element, mRNA; actives raise or lower the signal. The method, boiled down:
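24 h chemical exposure, HepG2 with transient cis-MRTU transfection. RNA extraction, oligo(dT) RT, reporter-specific PCR, primer-extension labelling, HpaI digestion, CE fragment analysis; bidirectional fit, DMSO baseline.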

Assay [10] in a line: ATG_GATA_CIS: Attagene CIS-FACTORIAL HepG2 Assay for human GATA Binding Protein (AID 2282944). Particulars: HepG2 GATA cis-element reporter, Attagene multiplex mRNA; actives raise or lower the signal. The method, boiled down: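 Endogenous transcription factor activity was captured through cis-promoter-driven reporters in transfected HepG2 cells. After 24 h exposure, reporter transcripts were quantified by RT-PCR with fluorescent capillary electrophoresis, and responses fitted both directions against DMSO.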

Assay [11] is described as follows: ATG_ISRE_CIS: Attagene CIS-FACTORIAL HepG2 Assay for human Interferon Regulatory Factor 1 (IRF1) binding to an Interferon-Stimulated Response Element (ISRE) (AID 2282948). The following applies: HepG2 ISRE cis-reporter (Attagene), mRNA transcription readout; actives raise or lower the signal. The method, boiled down: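 Transfected HepG2 (multiple reporter transcription units, cis elements) dosed 24 h. RNA → oligo(dT) RT → PCR → 6-FAM primer extension → HpaI → CE. DMSO = negative control/baseline.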

Assay [12] is described as follows: ATG_M_32_CIS: Attagene CIS-FACTORIAL HepG2 Assay for M32 Transcription Factor (Internal Marker) (AID 2282949).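 Also: background control marker of the multiplexed CIS panel rather than a real target.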 Particulars: HepG2 Attagene cis-factorial M32 reporter, mRNA; actives raise or lower the signal. The method, boiled down: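 Internal background marker read-out: RT-PCR/capillary electrophoresis fluorescence of reporter transcripts from transiently transfected HepG2 cells after 24 h chemical exposure. Activity fitted bidirectionally relative to DMSO negative control.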

Assay [13] deals with Hepatocyte nuclear factor 6 (Homo sapiens) (UniProt Q9UBC0). In words: ATG_HNF6_CIS: Attagene CIS-FACTORIAL HepG2 Assay for human Hepatocyte Nuclear Factor 6 (HNF6) (AID 2282952). Particulars: HepG2 Attagene cis-factorial HNF6 reporter transcription; actives raise or lower the signal. The method, boiled down:
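HepG2, transient MRTU transfection (cis promoters); 24 h chemical exposure; total RNA → oligo(dT) RT → PCR → 6-FAM labelling → HpaI cut → CE; bidirectional fit vs DMSO.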

Assay [14] addresses Heat shock factor protein 1 (Homo sapiens) (UniProt Q00613). The assay can be described thus: ATG_HSE_CIS: Attagene CIS-FACTORIAL HepG2 Assay for human Heat Shock Transcription Factor 1 (HSE) (AID 2282953). Particulars: HepG2 HSE cis-reporter, Attagene RNA transcription; actives raise or lower the signal. The method, boiled down: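 Cells were transfected with cis-element-driven reporter constructs, dosed for 24 h, then total RNA was reverse-transcribed and reporter cDNA amplified, FAM-labelled and digested with HpaI. Fragments were resolved by capillary electrophoresis; gain or loss was fitted against DMSO.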

The nature of assay [15]: ATG_MRE_CIS: Attagene CIS-FACTORIAL HepG2 Assay for human Metal Responsive Element (MRE) (AID 2282954). The following applies: HepG2 MRE cis-reporter transcription, Attagene multiplex; actives raise or lower the signal. The method, boiled down: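 HepG2 cells transiently transfected with multiple cis-element reporter units measure endogenous MTF1-driven transcription. After 24 h compound exposure, reporter mRNA is quantified by RT-PCR with 6-FAM labelling, HpaI digestion and capillary electrophoresis; bidirectional fits versus DMSO.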

Assay [16] deals with Paired box protein Pax-6 (Homo sapiens) (UniProt P26367). In words: ATG_Pax6_CIS: Attagene CIS-FACTORIAL HepG2 Assay for human Paired Box 6 (PAX6) (AID 2282956). The following applies: HepG2 CIS-FACTORIAL PAX6 reporter transcription, RNA readout; actives raise or lower the signal. The method, boiled down: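 Transient MRTU transfection of HepG2 → compound exposure 24 h → TriZol RNA, oligo(dT) RT → PCR, 6-FAM primer extension, HpaI cut → capillary electrophoresis; activity fitted both directions against DMSO.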
Sequence of Paired box protein Pax-6 (Homo sapiens) (P26367 whole entry, looked up): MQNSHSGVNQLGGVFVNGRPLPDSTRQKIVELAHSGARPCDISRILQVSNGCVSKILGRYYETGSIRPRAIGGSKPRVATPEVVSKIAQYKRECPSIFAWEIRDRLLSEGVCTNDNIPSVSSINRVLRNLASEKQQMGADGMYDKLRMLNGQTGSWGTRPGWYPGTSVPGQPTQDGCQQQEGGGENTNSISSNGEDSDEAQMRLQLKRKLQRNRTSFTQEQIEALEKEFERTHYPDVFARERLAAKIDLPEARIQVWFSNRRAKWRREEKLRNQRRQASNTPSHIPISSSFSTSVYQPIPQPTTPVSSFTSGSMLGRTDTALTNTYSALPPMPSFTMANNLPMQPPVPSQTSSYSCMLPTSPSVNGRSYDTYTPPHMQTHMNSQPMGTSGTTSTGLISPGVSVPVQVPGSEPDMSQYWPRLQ

Assay [17] in a line: ATG_PXRE_CIS: Attagene CIS-FACTORIAL HepG2 Assay for human Pregnane X Receptor Element (PXRE) (AID 2282957). The following applies: HepG2 Attagene CIS-FACTORIAL PXRE reporter, mRNA; actives raise or lower the signal. The method, boiled down:
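Transfect HepG2 with MRTUs (cis promoter elements); dose chemical, incubate 24 h; isolate RNA, RT with oligo(dT), PCR, 6-FAM label, HpaI cut, CE. Gain/loss fit vs DMSO.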

Assay [18] can be described thus: ATG_Sox_CIS: Attagene CIS-FACTORIAL HepG2 Assay for human SRY-box transcription factor (SOX) (AID 2282960). Particulars: HepG2 Attagene cis-factorial SOX reporter, mRNA; actives raise or lower the signal. The method, boiled down: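 Fluorescence-labelled cDNA fragments from reporter transcripts, sized by CE, give the signal. Cells: HepG2, transiently transfected with cis-regulated reporter units. Exposure 24 h; DMSO negative control; bidirectional curve fitting.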

The nature of assay [19]: ATG_SREBP_CIS: Attagene CIS-FACTORIAL HepG2 Assay for human Sterol Regulatory Element Binding (SREBP) (AID 2282962). The following applies: HepG2 Attagene cis-factorial SREBP reporter, mRNA; actives raise or lower the signal. The method, boiled down: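 Transfected HepG2 (cis-regulated reporter library, endogenous TFs) → compound 24 h → total RNA → oligo(dT) RT → reporter-specific PCR → FAM primer extension, HpaI cut → CE fluorescence. Fit bidirectional vs DMSO.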

SMILES strings stand for the structures. Active and inactive are the calls of the source. The calls were made as follows: active = hit-call score of the fitted dose curve at least 0.9, where 1 is the maximum; inactive = score below 0.9.

Sequence of Heat shock factor protein 1 (Homo sapiens) (Q00613 whole entry, looked up, the tested form may be a part): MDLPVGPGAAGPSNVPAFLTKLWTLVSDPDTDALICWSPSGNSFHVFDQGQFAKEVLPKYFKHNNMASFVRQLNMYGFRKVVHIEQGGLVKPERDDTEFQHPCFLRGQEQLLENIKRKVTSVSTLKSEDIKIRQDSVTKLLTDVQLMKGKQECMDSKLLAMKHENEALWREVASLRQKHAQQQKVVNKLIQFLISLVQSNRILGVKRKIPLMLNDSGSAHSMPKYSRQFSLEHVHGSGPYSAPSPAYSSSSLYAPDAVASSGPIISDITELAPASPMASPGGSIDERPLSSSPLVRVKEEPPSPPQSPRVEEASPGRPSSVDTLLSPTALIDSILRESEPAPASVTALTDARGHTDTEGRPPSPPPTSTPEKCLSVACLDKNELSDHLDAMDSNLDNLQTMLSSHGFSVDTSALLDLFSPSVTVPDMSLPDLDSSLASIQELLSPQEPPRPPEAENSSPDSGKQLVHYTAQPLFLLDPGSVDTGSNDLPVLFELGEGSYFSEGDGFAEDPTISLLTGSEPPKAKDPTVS
Sequence of Hepatocyte nuclear factor 6 (Homo sapiens) (Q9UBC0 whole entry, looked up): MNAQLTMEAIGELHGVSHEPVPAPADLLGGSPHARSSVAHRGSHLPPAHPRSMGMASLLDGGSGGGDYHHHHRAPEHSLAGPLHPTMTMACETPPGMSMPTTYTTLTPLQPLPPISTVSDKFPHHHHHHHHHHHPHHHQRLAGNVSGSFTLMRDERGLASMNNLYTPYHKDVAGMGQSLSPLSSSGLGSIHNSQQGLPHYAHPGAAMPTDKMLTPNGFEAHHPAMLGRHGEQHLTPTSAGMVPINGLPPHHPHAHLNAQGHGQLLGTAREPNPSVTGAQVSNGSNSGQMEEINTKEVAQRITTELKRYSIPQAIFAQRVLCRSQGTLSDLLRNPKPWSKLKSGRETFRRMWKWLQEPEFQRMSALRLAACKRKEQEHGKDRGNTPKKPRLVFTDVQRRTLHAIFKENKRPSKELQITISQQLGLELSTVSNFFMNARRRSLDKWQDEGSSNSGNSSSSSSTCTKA
Sequence of Transcription factor E2F1 (Homo sapiens) (Q01094 whole entry, looked up): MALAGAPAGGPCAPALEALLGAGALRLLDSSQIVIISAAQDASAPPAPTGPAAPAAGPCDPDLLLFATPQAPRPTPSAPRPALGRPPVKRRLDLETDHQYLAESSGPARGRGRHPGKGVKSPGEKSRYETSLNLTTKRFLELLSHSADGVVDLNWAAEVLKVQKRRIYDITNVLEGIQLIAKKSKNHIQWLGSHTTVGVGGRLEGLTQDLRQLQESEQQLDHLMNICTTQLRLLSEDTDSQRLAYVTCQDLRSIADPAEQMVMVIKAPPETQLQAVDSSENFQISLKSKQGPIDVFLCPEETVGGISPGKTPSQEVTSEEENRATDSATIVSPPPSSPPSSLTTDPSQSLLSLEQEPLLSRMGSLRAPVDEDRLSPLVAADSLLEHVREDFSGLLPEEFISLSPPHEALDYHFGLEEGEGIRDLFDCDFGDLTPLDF

As for `CCCCCCCCCCCC#N`, the AC50 (as a rule, the midpoint of the concentration-response curve, whichever way the signal moves) in [1] was 103 µM (active); in assay [2] it was 148 µM (active); in [15], 136 µM (active); in assay [17] it was 27.8 µM (active); in assay [18], 103 µM (active); in assay [19], 128 µM (active). Further, the result in assay [3], in assay [4], in assay [5], in assay [6], in assay [7] and in assay [8] was inactive. In addition, the outcome in assay [9], in [10], in [11], in [12], in assay [13] and in [14] was inactive. Moreover, in assay [16], the result was inactive.

For the molecule `N#CCCCCC#N`, the result in [1], in assay [2], in assay [3], in assay [4], in assay [5] and in [6] was inactive. In addition, the result in [7], in assay [8], in assay [9], in [10], in [11] and in [12] was inactive. The molecule was classed as inactive in assay [13], in [14], in assay [15], in [16], in [17] and in assay [18]. For the same molecule, the result in [19] was inactive.

As for `Oc1ccc(C2(c3ccc(O)cc3)c3ccccc3-c3ccccc32)cc1`, the AC50 is 17.7 µM (active) in [1]; 10.6 µM (active) in [2]; 19.8 µM (active) in assay [4]; 14 µM (active) in assay [6]; 9.31 µM (active) in assay [9]; 14.6 µM (active) in assay [10]. Further, the AC50 in [11] was 14.8 µM (active); in [13], 16.8 µM (active); in [14], 17.5 µM (active); in [15], 13.1 µM (active); in [16] it was 14.9 µM (active); in assay [17], 2.78 µM (active). Besides, in assay [19], the AC50 was 13.6 µM (active). The molecule was classed as inactive in assay [3], in [5], in assay [7], in assay [8], in assay [12] and in [18].

Consider `CCCC=NO`, for which the result in assay [1], in assay [2], in assay [3], in [4], in assay [5] and in assay [6] was inactive. Moreover, the molecule was classed as inactive in [7], in assay [8], in assay [9], in assay [10], in assay [11] and in [12]. For the same molecule, the result in assay [13], in assay [14], in assay [15], in assay [16], in assay [17] and in [18] was inactive. The result in [19] was inactive.

Consider `Nc1ccccc1C(=O)OCCc1ccccc1`, for which the molecule was classed as inactive in [1], in assay [2], in assay [3], in assay [4], in assay [5] and in assay [6]. Also, the molecule was called inactive in assay [7], in assay [9], in assay [10], in assay [11], in [12] and in assay [13]. Moreover, the result in assay [14], in assay [16], in assay [18] and in [19] was inactive. Also, the half-maximal activity concentration (AC50) in assay [8] is 14.6 µM (active); in assay [15] it was 33.4 µM (active); in [17] it was 12.3 µM (active).
